A selection: hits, their analogues and other compounds. The true share with any hit is near 3.2%.
CHT inh = inhibitors of human choline transporter CHT; High affinity choline transporter 1 (Homo sapiens), Q9GZV3; CHT-expressing cells, membrane potential dye, choline response; hits give low values; B-score at 10 µM; hit rate 0.86% among 310,000;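 active = B-score over 3 SD under the library average, and starting fluorescence ratio not unusually high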;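 note: choline stimulus applied at its EC90 after an EC20 pre-addition; B-score computed on integrated fluorescence ratio after choline addition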
TMEM16A act = TMEM16A chloride channel activators or potentiators, primary screen, cell-based, HTS; B-score at 10 µM; HEK293 TMEM16A/YFP-H148Q/I152L, iodide quench fluorescence; hits give low values; AID 623877, 2012; hit rate 0.3% among 340,000; Anoctamin-1 (Mus musculus), Q8BHY3;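 active = fluorescence-ratio B-score plate-corrected deviation score at least 3 library SD below zero, with starting fluorescence score within 5 deviations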;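 note: channel opened by trigger with iodide after compound preincubation; score built on the fluorescence ratio of max minus min over baseline; more negative score means more quench and so TMEM16A activation or potentiation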
CHT PAM = CHT positive allosteric modulators, primary screen, cell-based, membrane potential dye, choline EC20. High affinity choline transporter 1 (Homo sapiens), Q9GZV3. CHT-expressing cells; hits give high values; LV-AA mutant CHT in HEK293 cells. B-score at 10 µM. hit rate 0.49% among 310,000. AID 488977, 2010;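 active = initial fluorescence not abnormally high and integrated response B-score, plate-corrected, over 3 SD above library mean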
PHOSPHO1 inh = PubChem AID 1565; Phosphoethanolamine/phosphocholine phosphatase (Homo sapiens), Q8TCT1; recombinant PHOSPHO1, absorbance phosphatase assay; inhibition, % at 13.3 µM; hit rate 1.1% among 290,000; in the data active = inhibition above about 60%
HDAC3 inhib = HDAC3 deacetylase inhibitors, primary screen, biochemical, fluorescence, cell-free homogeneous; hit rate 0.15% among 320,000; recombinant HDAC3, fluorogenic peptide/trypsin coupled; Histone deacetylase 3 (Homo sapiens), O15379; inhibition, % at 8.3 µM; in the data active = inhibition above about 26%, passing the limit was not always enough
Target sequence (O15379 whole entry, looked up): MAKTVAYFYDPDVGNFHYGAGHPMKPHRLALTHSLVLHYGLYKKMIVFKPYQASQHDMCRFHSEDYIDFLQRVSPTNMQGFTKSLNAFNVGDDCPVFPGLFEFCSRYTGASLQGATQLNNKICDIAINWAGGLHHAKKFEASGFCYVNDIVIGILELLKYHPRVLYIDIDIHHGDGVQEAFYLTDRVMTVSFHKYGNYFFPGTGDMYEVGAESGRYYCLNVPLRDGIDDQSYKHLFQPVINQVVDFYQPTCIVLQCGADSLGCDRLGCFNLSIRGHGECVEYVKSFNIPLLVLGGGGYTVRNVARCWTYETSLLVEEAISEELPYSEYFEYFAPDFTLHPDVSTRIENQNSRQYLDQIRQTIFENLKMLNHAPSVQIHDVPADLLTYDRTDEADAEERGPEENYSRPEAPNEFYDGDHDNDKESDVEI
ANO1 block = TMEM16A chloride channel inhibitors, primary screen, cell-based, HTS; HEK293 TMEM16A/YFP iodide influx fluorescence, ionomycin; hit rate 1.2% among 310,000; AID 588511, 2011; normalized B-score (activity score, 25-100; higher = stronger inhibition) at 10 µM; Anoctamin-1 (Mus musculus), Q8BHY3;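 active = ratio plate-corrected score three or more library SD toward inhibition, starting fluorescence score within five deviations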;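 note: score derived from kinetic fluorescence span divided by baseline fluorescence per well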
Numbers stand for hits; - = inactive; ? = inconclusive; . = no result given.

SMILES	CHT inh	TMEM16A act	CHT PAM	PHOSPHO1 inh	HDAC3 inhib	ANO1 block
Cc1cccc(NC(=O)CSc2nnc(CSc3nc(C)cc(C)n3)o2)c1	-	-	-	-	-	-
CSc1cccc(CN2CCC(n3nccc3NC(=O)C3CC3)CC2)c1	-	-	-	64	.	-
CCN1CCCC1CNC(=O)C1CCN(Cc2nc(-c3cccc(Br)c3)oc2C)CC1 (stereo not drawn)	-	-	8.3	-	-	-
Cc1ccnc(NC(=O)c2ccc(S(=O)(=O)c3ccccc3)cc2)c1	-	-	-	61	-	-
COc1ccc(C2C(C#N)=C(SCC(=O)Nc3ccc(C)cc3)NC3=C2C(=O)CC(C)(C)C3)cc1 (stereo not drawn)	-	-	-	89	-	-
COC(=O)c1ccc(CN2CCC(n3nccc3NC(=O)C3CCCC3)CC2)cc1	-	-	-	63	-	-
Cc1ccccc1Oc1nc2c(C)cccn2c(=O)c1/C=C(\C#N)C(=O)NC1CCS(=O)(=O)C1 (stereo not drawn)	-	-	-	-	-	-
Nc1nnc(SCC(=O)Nc2nnc(-c3ccccc3)o2)s1	.	-	.	.	-	.
CCOC(=O)c1ccc(NC(=O)CSc2nc(NC(=O)c3ccccc3)c3c(C)c(C)oc3n2)cc1	-	-	-	-	-	-
S=c1[nH]ncn1/N=C/c1ccc(N2CCOCC2)cc1	-	-	-	87.9	?	-
CCOC(=O)c1sc2nc3n(c(=O)c2c1C)CCC(C)CC3 (stereo not drawn)	-	-	-	78	-	-
CCCCNC(=O)Cn1nc(-c2ccc(C)cc2)ccc1=O	-	-	-	-	-	-
COCc1n[nH]c(=S)n1-c1cccc2ccccc12	-	-	-	74	-	-
CCCN1C2=NCCCN2c2ccccc21	-	-	-	-	-	-
CC(O)c1n(C)c(Cl)c[n+]1C (stereo not drawn)	-	-	-	79	-	-
CCCc1cc(NCc2ccccn2)n2c(nc3ccccc32)c1C#N	-	-	-	-	-	-
Cc1ccc(S(=O)(=O)N2CCN(C(=O)CN3CCOCC3)C2C(C)C)cc1 (stereo not drawn)	-	-	-	-	-	-
Cc1cc(NC(=O)c2ccc(C#N)cc2)n(-c2ccccn2)n1	-	-30	-	-	-	-
O=C(CSCc1ccco1)c1ccc(Cl)s1	-	.	-	-	90.2	-
COc1cc(OC)c(CN2CCC(CO)(CCOc3ccccc3)CC2)c(OC)c1	-	-	-	64	-	-
CN(C)CCCN(C(=O)COc1ccccc1)c1nc2ccc(Cl)cc2s1	-	-6.02	-	-	-	-
Cc1ccc(SCCC(=O)OCC(=O)Nc2ccc(S(N)(=O)=O)cc2)cc1	-	-4.9	-	-	-	-
COc1ccc(C)c2sc(N(CCCN(C)C)C(=O)c3ccc(S(=O)(=O)N4CCc5ccccc5C4)cc3)nc12	-	-	-	.	-	-
C/C=C/c1ccc(OCCCCn2cncn2)c(OC)c1	-	-	-	-	-	-
COc1cccc(CN2CC(C(=O)NCc3ccc(C)c(F)c3)CCC2=O)c1 (stereo not drawn)	-	-	-	-	.	-
SMILES	CHT inh	TMEM16A act	CHT PAM	PHOSPHO1 inh	HDAC3 inhib	ANO1 block
CCCCCCCCNC(C)C(O)c1ccc(SC(C)C)cc1 (stereo not drawn)	-	-	-	-	-	25
Cc1cc(C(=O)Nc2ccc(S(=O)(=O)N3CCCC3)cc2)no1	-	-	-	62	-	-
CCOC(=O)Cn1c2ccc(C)cc2c2nc(C)sc21	-	-	-	-	-	-
Cc1cc(C(=O)N(CCC#N)Cc2cccs2)no1	-	-	-	-	-	-
COc1ccc(C(=O)Nc2ccnn2C2CCN(Cc3cccnc3)CC2)cc1	-	-	-	-	-	-
CC(C)(C)c1ccc(Cn2c(=N)n(CC(O)c3ccco3)c3ccccc32)cc1 (stereo not drawn)	-6.6	-	-	-	-	-
Cc1cc(C)n2cc(CSc3nnc(-c4ccccc4)o3)nc2n1	-	-	-	78.5	-	-
CCOc1ccccc1-n1ccn(CC(=O)Nc2ccc(Br)cc2F)c(=O)c1=O	.	-	.	.	.	.
CC1CCCN(CC(O)COc2ccc(-c3ccccc3)cc2)C1 (stereo not drawn)	-	-	-	-	-	-
CCN(CC)c1ccc(NC(=O)COC(=O)CCC(=O)c2ccc(F)cc2)cc1	-	-	-	85.0	-	-
CCOC(=O)Cc1nnc(NC(=O)C(CC)Sc2nnc3c4ccccc4n(C)c3n2)s1 (stereo not drawn)	-	-	-	-	-	-
COc1ccc(CCNC(=O)c2ccc3nc(-c4ccco4)c(-c4ccco4)nc3c2)cc1OC	-	-	-	70	-	-
Cn1c(O)c(C=Nc2ccc(N3CCOCC3)cc2)c(=O)n(C)c1=S	.	-4.8	.	-	.	.
COc1ccc(-c2nnn(CC(=O)N(CCCN3CCOCC3)C(C(=O)NC3CCCC3)c3ccc(C)o3)n2)cc1 (stereo not drawn)	-	-	-	-	-	-
CCN(c1ccccc1)S(=O)(=O)c1ccc(F)c(C(=O)O)c1	-	-	-	-	-	-
O=C(Nc1nnc(SCc2ccccc2Cl)s1)C1COc2ccccc2O1 (stereo not drawn)	-	-	-	-	-	25
COCCn1c(SCC(=O)c2ccc3c(c2)OCCO3)nnc1C(C)C	-	-	-	-	?	-
NS(=O)(=O)c1ccc(NC(=S)NC(=O)C2CCCCC2)cc1	-	-4.7	-	-	-	-
CCCCCCCCCCCC(=O)NC(C(=O)O)C(O)c1ccccc1 (stereo not drawn)	-	-	-	-	-	-
Cc1cc(NCCCN2CCOCC2)n2ncc(-c3ccccc3)c2n1	-	-	-	-	-	-
